From ChEMBL document CHEMBL3988442, “University of Dundee, Small-Polar-MMV Screening Library” (2021) come the findings set out here.

Molecules are shown by their SMILES. The whole screen tested about 48,000 compounds, of which about 13,000 (27%) showed an effect of 50% or more. This is one part of the list.

The test system of the assay is Wolbachia pipientis. Nature of the assay: Anti-Wolbachia Cell-Based Screen. To be noted: 5 µM. Format: functional. Set-up: scale not given: in the data most compounds retested in dose-response had high values.
Regarding `Cn1nc(Cn2cccc2)c2c1CN(Cc1ccsc1)C2.O=C(O)C(F)(F)F`, the “Percent Effect” value is 0.5842%.

As for `Cc1cc(C(=O)N2C[C@H](C(C)C)[C@@H](N(C)C)C2)cs1`, the “Percent Effect” value turned out to be 81.51%.

As for `CNC(=O)C1CN(c2ccnc(C)n2)CCN1Cc1ccccc1` (stereo unspecified), the “Percent Effect” value is on record as 49.78%.

On to `COc1ccc(S(=O)(=O)NCCC(O)c2cc(C)oc2C)c(C)c1` (stereo unspecified), for which the “Percent Effect” value is 2.617%.

For the compound `CCC(OC)C(=O)N1CCC2(CC1)c1nc[nH]c1CCN2S(C)(=O)=O` (stereo unspecified), the “Percent Effect” value is listed as -9.741%.

Regarding `Nc1ccnn1C1CCN(Cc2ccccc2)C1` (stereo unspecified), the “Percent Effect” value is listed as -4.351%.

On to `COCc1nc(CN2CCOC(CNc3cccnn3)C2)cs1` (stereo unspecified), for which the “Percent Effect” value is listed as 82.18%.

As to `CN1C(=O)C(c2cccnc2)CC12CCN(C(=O)c1cccn1C)CC2` (stereo unspecified), the “Percent Effect” value was -11.09%.

In the case of `CC(C)SCCNC(=O)c1cccc2ccnn12`, the “Percent Effect” value is 5.28%.

For the compound `Nc1nc2c(c(N3CCN(C(=O)c4cccs4)CC3)n1)CCCC2`, the “Percent Effect” value is 3.246%.

Consider `Cc1ccc(-n2nnc(C(=O)NCC3(CO)CC3)c2C2CC2)cc1`, for which the “Percent Effect” value is 112.7%.

For the compound `CNc1ncccc1CN1CCCCC1c1cc(C)n2ccnc2n1` (stereo unspecified), the “Percent Effect” value is 94%.

In the case of `Cl.N[C@@H](Cc1ccccc1)c1nnc(S(=O)(=O)Cc2ccc(Cl)cc2)o1`, the “Percent Effect” value was found to be 72.38%.

Regarding `CCOCC1CN(Cc2cccnc2OC)Cc2cnn(C)c21.O=C(O)C(F)(F)F.O=C(O)C(F)(F)F.O=C(O)C(F)(F)F` (stereo unspecified), the “Percent Effect” value is 2.379%.

As for `COc1ccc(S(=O)(=O)NCCCc2ccc(N(C)C)cc2)cc1F`, the “Percent Effect” value turned out to be 8.354%.

Regarding `Cc1cc2c(c(-c3cnccn3)c1)OC(CN)C2` (stereo unspecified), the “Percent Effect” value is on record as -6.126%.

With `Cc1ccc(S(=O)(=O)NC[C@H]2OC[C@@H](NCc3cccnc3)[C@@H]2O)cc1`, the “Percent Effect” value is -9.264%.

As to `O=C(COCc1ccccc1)N1CCC(OCc2cccnc2)CC1`, the “Percent Effect” value amounted to -1.111%.

Take `CN1CCN(C(=O)Cc2cccc(F)c2)Cc2cccnc21.O=C(O)C(F)(F)F`: the “Percent Effect” value is on record as -17.2%.

Consider `CCOc1ccc(S(=O)(=O)NCCCc2ccc(N(C)C)cc2)cc1F`, for which the “Percent Effect” value stood at 11.9%.

For the compound `COc1ccc(-c2c[nH]c(C3CC(=O)N(CC(C)C)C3)n2)cc1` (stereo unspecified), the “Percent Effect” value is listed as -5.236%.

For the compound `O=C(c1ccc(Br)o1)N1CCCC(n2cncn2)C1` (stereo unspecified), the “Percent Effect” value is 3.935%.

Take `CN(Cc1ccccc1)CC(C)(C)NC(=O)c1ccc(C(N)=O)cn1`: the “Percent Effect” value is on record as 12.65%.

Turning to `COc1ccc(-n2c(COC(C)C)n[nH]c2=O)cc1`, the “Percent Effect” value is recorded as 8.862%.

With `CS(=O)(=O)N1CCO[C@@H]2CCN(Cc3ccncc3)CC[C@H]21.O=C(O)C(F)(F)F.O=C(O)C(F)(F)F`, the “Percent Effect” value is 114.1%.

As to `COCC(=O)N1CCC2(C1)c1ccccc1S(=O)(=O)N2CC1CC1` (stereo unspecified), the “Percent Effect” value worked out at 95.12%.

Regarding `CC(C)c1nnc2n1CCN(C(=O)c1ccnc(N(C)C)c1)C2`, the “Percent Effect” value is listed as -1.642%.

Regarding `Cc1nc(CN2CCCC(NCc3ccsc3)C2)no1` (stereo unspecified), the “Percent Effect” value is 1.864%.

Consider `Cc1c[nH]c(C(=O)N2CCn3nc(C(=O)NC4CC4)cc3C2)n1`, for which the “Percent Effect” value was -2.025%.

As for `CC(C)COCCC(=O)Nc1cc(-n2nnnc2C2CC2)ccc1F`, the “Percent Effect” value is on record as 3.649%.

For the compound `Cc1cc(C(=O)N2CCCC2c2nc(C)cc(O)n2)on1` (stereo unspecified), the “Percent Effect” value turned out to be 93.31%.

As to `Cn1cc(N2CCN(c3ccc(C#N)c(Cl)c3)CC2=O)cn1`, the “Percent Effect” value is reported as -30.5%.

As for `Cc1cnn(CC2CCCCN2CC(=O)Nc2c(C)n[nH]c2C)c1` (stereo unspecified), the “Percent Effect” value was 8.734%.

Take `CC(C)=CCN1C[C@H]2CC[C@@H]1CN(C(=O)CCc1n[nH]c(C)n1)C2`: the “Percent Effect” value is -19.43%.

On to `Nc1ccnc(N2CCCC(CCc3ccccc3)(C(=O)O)C2)n1` (stereo unspecified), for which the “Percent Effect” value is -8.777%.

As to `Cc1ccc(O)c(C(=O)N2CCC(CNC(=O)OC(C)(C)C)C2)c1` (stereo unspecified), the “Percent Effect” value is on record as 18.78%.
